Entries with a potency or affinity are not part of this list.
tested on: Klebsiella pneumoniae; conditions: Concentration 32 ug.mL-1;; ASSAY_TEST Inhibition of Bacterial Growth; detection method Absorption (OD600); MEDIA CAMHB; plate type 384well; NBS; CORNING #3640; time 18 hr

Structure (SMILES) | Inhibition [%]
CCCn1c(=O)c2ccc(C(=O)NC3CCCCC3)cc2n2c(=O)n(CC#N)nc12 | 5.71
O=S(=O)(c1ccc2nncn2c1)N(Cc1cccc(Cl)c1)c1ccc2c(c1)OCO2 | 8.88
Cc1ccc(NC(=O)Cn2nc3cc(C)nc(Nc4ccc(F)cc4)n3c2=O)cc1 | 11.23
Cc1ccc(-c2ccc3nn(Cc4c(F)cccc4Cl)c(=O)n3n2)cc1 | 17.42
Cc1cccc(CN(c2cccc(F)c2)S(=O)(=O)c2ccc3nncn3c2)c1 | 14.36
Cc1cc(C)cc(N(Cc2ccccc2F)S(=O)(=O)c2cccn3c(C)nnc23)c1 | 2.04
CCc1cccc(C)c1NC(=O)CSc1nnc2ccc(C(=O)Nc3cccc(F)c3)cn12 | 5.93
COc1cc(OC)c(NC(=O)Cn2nc3c(Sc4cccc(C)c4)nccn3c2=O)cc1Cl | 10.68
COc1cc(NC(=O)CSc2nnc3c(=O)n(-c4ccccc4)ccn23)cc(OC)c1 | 17.43
O=C(CSc1nnc2c(=O)n(-c3cccc(F)c3)ccn12)N1CCN(c2ccc(F)cc2)CC1 | 10.19
CCc1ccccc1Sc1nccn2c(=O)n(CC(=O)Nc3c(C)cccc3C)nc12 | 10.25
Cc1ccc(CN(c2cc(C)cc(C)c2)S(=O)(=O)c2cccn3c(C)nnc23)cc1 | 1.08
COc1cccc(Oc2nccn3c(=O)n(CC(=O)NCc4cccs4)nc23)c1 | 11.61
C=Cc1ccc(CN(c2ccc(C(C)C)cc2)S(=O)(=O)c2cccn3c(C)nnc23)cc1 | 4.48
CCc1ccc(NC(=O)Cn2nc3c4cc(-c5ccc(Cl)cc5)nn4ccn3c2=O)cc1 | 19.83
COc1ccc(-n2ccn3c(-c4ccc([N+](=O)[O-])cc4)nnc3c2=O)cc1Cl | 9.41
CSc1cccc(NC(=O)Cn2c(=O)c3nnc(C(C)C)n3c3ccccc32)c1 | 10.43
CCc1nnc2c(SCC(=O)Nc3cc(Cl)ccc3OC)nc3ccccc3n12 | 11.61
NC(=O)C1CCN(C(=O)CCc2nnc3c(N4CCCCC4)nc4ccccc4n23)CC1 | 15.2
CC(C)Sc1ccc2nn(CC(=O)Nc3ccccc3F)c(=O)n2n1 | 9.69

Structure (SMILES) | Inhibition [%]
CC(C)CCn1c(=O)c2sccc2n2c(=O)n(Cc3ccccc3Cl)nc12 | 16.14
COC(=O)c1sccc1NC(=O)CSc1nc2ccccc2n2c(C)nnc12 | 6.24
COC(=O)c1ccc(NC(=O)Cn2nc3ccc(SCc4ccc(Cl)cc4)nn3c2=O)cc1 | 3.21
O=c1c2nnc(SCc3ccc(Cl)cc3)n2ccn1-c1ccc(F)cc1 | 9.2
Cc1ccc(-c2cc3c4nn(CC(=O)Nc5ccc(C)c(Cl)c5)c(=O)n4ccn3n2)cc1C | 10.5
COc1ccc(NC(=O)Cn2nc3c(Sc4cccc(F)c4)nccn3c2=O)cc1Cl | 3.02
COc1cc(NC(=O)Cn2nc3ccc(SC4CCCCC4)nn3c2=O)cc(OC)c1 | 6.28
COc1ccc(NC(=O)Cn2nc3c(N4CCCC4)nccn3c2=O)cc1 | 6.93
CCCc1nnc2c(=O)n(CC(=O)Nc3ccc4c(c3)OCCO4)c3ccccc3n12 | -1.14
COc1ccccc1-n1ccn2c(SCC(=O)N3CCN(c4ccccc4F)CC3)nnc2c1=O | 14.09
Cc1nnc2ccc(S(=O)(=O)N(Cc3ccccc3F)c3cccc(Cl)c3)cn12 | 8.99
O=C(Cn1nc2c(=O)n(-c3ccc(Br)cc3)ccn2c1=O)Nc1cc(F)ccc1F | 9.16
CC(C)c1ccc(Cn2c(=O)c3sccc3n3c(SCc4cccc(C(F)(F)F)c4)nnc23)cc1 | 5.43
COc1cc(OC)c(NC(=O)Cn2nc3c(SC4CCCCC4)nccn3c2=O)cc1Cl | 9.62
CC(=O)c1cccc(NC(=O)CSc2nnc3ccc(C(=O)Nc4cccc(F)c4)cn23)c1 | 7.28
CCCCOc1ccc(-c2cc3c4nnc(SCC(=O)Nc5cccc(C(C)=O)c5)n4ccn3n2)cc1 | 9.96
Cc1cc(C)cc(Nc2nc(C)cc3nn(CC(=O)Nc4cccc(Cl)c4)c(=O)n23)c1 | 7.28
CCOC(=O)c1cccc(NC(=O)CSc2nnc3ccc(C(=O)Nc4cccc(F)c4)cn23)c1 | 3.6
CC(C)CCn1c(=O)c2ccc(C(=O)NC3CCCC3)cc2n2c(=S)[nH]nc12 | -1.87

tested on: Candida albicans; conditions: Concentration 32 ug.mL-1; ASSAY_TEST Inhibition of Fungal Growth; detection method Absorption (OD530)

Structure (SMILES) | Inhibition [%]
CCCn1c(=O)c2ccc(C(=O)NC3CCCCC3)cc2n2c(=O)n(CC#N)nc12 | 1.88
O=S(=O)(c1ccc2nncn2c1)N(Cc1cccc(Cl)c1)c1ccc2c(c1)OCO2 | 1.66
Cc1ccc(NC(=O)Cn2nc3cc(C)nc(Nc4ccc(F)cc4)n3c2=O)cc1 | 3.22
Cc1ccc(-c2ccc3nn(Cc4c(F)cccc4Cl)c(=O)n3n2)cc1 | -0.59
Cc1cccc(CN(c2cccc(F)c2)S(=O)(=O)c2ccc3nncn3c2)c1 | 3.33
Cc1cc(C)cc(N(Cc2ccccc2F)S(=O)(=O)c2cccn3c(C)nnc23)c1 | 1.9
CCc1cccc(C)c1NC(=O)CSc1nnc2ccc(C(=O)Nc3cccc(F)c3)cn12 | 1.09
COc1cc(OC)c(NC(=O)Cn2nc3c(Sc4cccc(C)c4)nccn3c2=O)cc1Cl | 47.09
COc1cc(NC(=O)CSc2nnc3c(=O)n(-c4ccccc4)ccn23)cc(OC)c1 | 0.46
O=C(CSc1nnc2c(=O)n(-c3cccc(F)c3)ccn12)N1CCN(c2ccc(F)cc2)CC1 | 2.58
CCc1ccccc1Sc1nccn2c(=O)n(CC(=O)Nc3c(C)cccc3C)nc12 | 3.49
Cc1ccc(CN(c2cc(C)cc(C)c2)S(=O)(=O)c2cccn3c(C)nnc23)cc1 | -0.03
COc1cccc(Oc2nccn3c(=O)n(CC(=O)NCc4cccs4)nc23)c1 | 0.8
C=Cc1ccc(CN(c2ccc(C(C)C)cc2)S(=O)(=O)c2cccn3c(C)nnc23)cc1 | 1.49
CCc1ccc(NC(=O)Cn2nc3c4cc(-c5ccc(Cl)cc5)nn4ccn3c2=O)cc1 | 3.83
COc1ccc(-n2ccn3c(-c4ccc([N+](=O)[O-])cc4)nnc3c2=O)cc1Cl | 5.76
CSc1cccc(NC(=O)Cn2c(=O)c3nnc(C(C)C)n3c3ccccc32)c1 | 3.45
CCc1nnc2c(SCC(=O)Nc3cc(Cl)ccc3OC)nc3ccccc3n12 | 1.63
NC(=O)C1CCN(C(=O)CCc2nnc3c(N4CCCCC4)nc4ccccc4n23)CC1 | 1.8
CC(C)Sc1ccc2nn(CC(=O)Nc3ccccc3F)c(=O)n2n1 | 2.46

Structure (SMILES) | Inhibition [%]
CC(C)CCn1c(=O)c2sccc2n2c(=O)n(Cc3ccccc3Cl)nc12 | -1.94
COC(=O)c1sccc1NC(=O)CSc1nc2ccccc2n2c(C)nnc12 | 5.11
COC(=O)c1ccc(NC(=O)Cn2nc3ccc(SCc4ccc(Cl)cc4)nn3c2=O)cc1 | 46.24
O=c1c2nnc(SCc3ccc(Cl)cc3)n2ccn1-c1ccc(F)cc1 | 1.38
Cc1ccc(-c2cc3c4nn(CC(=O)Nc5ccc(C)c(Cl)c5)c(=O)n4ccn3n2)cc1C | 8.38
COc1ccc(NC(=O)Cn2nc3c(Sc4cccc(F)c4)nccn3c2=O)cc1Cl | 0.26
COc1cc(NC(=O)Cn2nc3ccc(SC4CCCCC4)nn3c2=O)cc(OC)c1 | 4.08
COc1ccc(NC(=O)Cn2nc3c(N4CCCC4)nccn3c2=O)cc1 | 1.38
CCCc1nnc2c(=O)n(CC(=O)Nc3ccc4c(c3)OCCO4)c3ccccc3n12 | 4.16
COc1ccccc1-n1ccn2c(SCC(=O)N3CCN(c4ccccc4F)CC3)nnc2c1=O | 3.15
Cc1nnc2ccc(S(=O)(=O)N(Cc3ccccc3F)c3cccc(Cl)c3)cn12 | -0.66
O=C(Cn1nc2c(=O)n(-c3ccc(Br)cc3)ccn2c1=O)Nc1cc(F)ccc1F | 1.05
CC(C)c1ccc(Cn2c(=O)c3sccc3n3c(SCc4cccc(C(F)(F)F)c4)nnc23)cc1 | -0.58
COc1cc(OC)c(NC(=O)Cn2nc3c(SC4CCCCC4)nccn3c2=O)cc1Cl | 7.28
CC(=O)c1cccc(NC(=O)CSc2nnc3ccc(C(=O)Nc4cccc(F)c4)cn23)c1 | 5.29
CCCCOc1ccc(-c2cc3c4nnc(SCC(=O)Nc5cccc(C(C)=O)c5)n4ccn3n2)cc1 | 5.2
Cc1cc(C)cc(Nc2nc(C)cc3nn(CC(=O)Nc4cccc(Cl)c4)c(=O)n23)c1 | 4.92
CCOC(=O)c1cccc(NC(=O)CSc2nnc3ccc(C(=O)Nc4cccc(F)c4)cn23)c1 | 0.96
CC(C)CCn1c(=O)c2ccc(C(=O)NC3CCCC3)cc2n2c(=S)[nH]nc12 | 0.86

Reference: ChEMBL document CHEMBL4513146, “CO-ADD screening of Karazin Kharkiv National University (Ukraine) compounds”
